Source: PubChem BioAssay (NCI)
The panel holds about 79,000 compounds, 15% with a hit somewhere; the sample as a whole holds those more often. The source made the active and inactive calls. Rule as the data show it: active = growth inhibition above about 70%; inactive = the rest.

Tests used:
[1] = NCI Yeast Anticancer Drug Screen. Data for the wt1 strain (AID 149);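 also: 0% = growth of vehicle-treated wt1 cultures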; details: S. cerevisiae wt1 strain (SPY 50644) growth inhibition, active compounds read high
Method in brief: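 Yeast wt1 strain exposed to compounds; growth inhibition measured relative to vehicle-treated controls.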

[2] = NCI Yeast Anticancer Drug Screen. Data for the rad50EPP+ strain (AID 151);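 also: 0% = growth of vehicle-treated control cultures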; details: S. cerevisiae rad50 mutant strain, active compounds read high
Method in brief: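 Compounds were applied to the rad50EPP+ yeast strain, which bears a defined DNA repair alteration, and growth inhibition was determined relative to vehicle-treated cultures.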

[3] = NCI Yeast Anticancer Drug Screen. Data for the mgt1 strain (AID 153); details: S. cerevisiae mgt1 mutant growth inhibition, active compounds read high
Method in brief: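 Strain: mgt1 yeast, one of a set carrying defined DNA damage repair or cell cycle control alterations. Compound-treated growth compared with vehicle.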

[4] = NCI Yeast Anticancer Drug Screen. Data for the rad50 strain (AID 155);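 also: 0% = growth of vehicle-only cultures of the same strain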; details: S. cerevisiae rad50 strain growth inhibition, active compounds read high
Method in brief: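 Yeast carrying a defined DNA repair defect were exposed to test compounds, and growth was compared with vehicle-treated controls to give percent inhibition.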

[5] = NCI Yeast Anticancer Drug Screen. Data for the mec2-1 strain (AID 157); details: S. cerevisiae mec2-1 strain, active compounds read high
Method in brief: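 Strain: mec2-1 (DNA repair/cell cycle alteration). Compound exposure, then growth measured; inhibition expressed relative to vehicle.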

[6] = NCI Yeast Anticancer Drug Screen. Data for the rad14 strain (AID 159);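 also: 0% = growth of vehicle-treated control cultures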; details: S. cerevisiae rad14 strain growth inhibition, active compounds read high
Method in brief: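 Yeast cells carrying a defined DNA-repair defect were exposed to compounds, and growth inhibition was calculated relative to vehicle-treated control cultures.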

[7] = NCI Yeast Anticancer Drug Screen. Data for the sgs1 mgt1 strain (AID 161);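 also: 0% = growth of cultures given vehicle only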; details: S. cerevisiae sgs1 mgt1 strain, active compounds read high
Method in brief: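 Genetically altered yeast, compound exposure, growth inhibition relative to vehicle.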

[8] = NCI Yeast Anticancer Drug Screen. Data for the CLN2oe strain (AID 163);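 also: 0% = growth of vehicle-only control cultures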; details: S. cerevisiae CLN2oe strain, active compounds read high
Method in brief: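 Growth of a genetically modified yeast strain is measured after compound exposure and compared with cultures given vehicle alone.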

[9] = NCI Yeast Anticancer Drug Screen. Data for the cln2 rad14 strain (AID 165);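 also: 0% = growth equal to vehicle treated cultures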; details: S. cerevisiae cln2 rad14 strain, active compounds read high
Method in brief: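 Compounds are applied to the cln2 rad14 yeast strain, and growth is then compared with that of vehicle-treated cultures to give inhibition.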

[10] = NCI Yeast Anticancer Drug Screen. Data for the bub3 strain (AID 167); details: S. cerevisiae bub3 mutant strain, active compounds read high
Method in brief: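 Compounds were applied to a genetically altered yeast strain carrying a cell-cycle control defect. Growth inhibition was scored against vehicle-treated controls.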

[11] = NCI Yeast Anticancer Drug Screen. Data for the wt2 strain (AID 169);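 also: 0% = growth of vehicle-treated yeast cultures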; details: S. cerevisiae wt2 strain growth inhibition, active compounds read high
Method in brief: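 This strain belongs to a panel of yeast strains with defined genetic alterations in DNA damage repair or cell cycle control. Compounds are applied, and growth inhibition is measured against vehicle-treated cultures.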

[12] = NCI Yeast Anticancer Drug Screen. Data for the sgs1 strain (AID 173);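 also: 0% = growth of vehicle-only control cultures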; details: S. cerevisiae sgs1 mutant, active compounds read high
Method in brief: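 Growth of a yeast strain bearing a defined genetic alteration is measured after compound treatment. Inhibition is expressed relative to vehicle-only controls.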

[13] = NCI Yeast Anticancer Drug Screen. Data for the mlh1 rad18 strain (AID 175); details: S. cerevisiae mlh1 rad18 strain growth inhibition, active compounds read high
Method in brief: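 Read-out is yeast growth inhibition, calculated against vehicle-only controls. The compound was applied to a strain engineered with DNA damage repair alterations.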

[14] = NCI Yeast Anticancer Drug Screen. Data for the rad18 strain (AID 177); details: S. cerevisiae rad18 mutant growth inhibition, active compounds read high
Method in brief: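 Growth of the mutant yeast strain after compound exposure, normalised to vehicle-only cultures.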

[15] = NCI Yeast Anticancer Drug Screen. Data for the mlh1 strain (AID 171);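 also: 0% = growth of vehicle-treated control cultures of the same strain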; details: S. cerevisiae mlh1 strain growth inhibition, active compounds read high
Method in brief: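 Growth of the mutant yeast strain after compound exposure, expressed as inhibition relative to vehicle-only controls.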

[16] = at 5.0 µM (retest, dose inferred, filed as 0.5)
[17] = at 50.0 µM (retest, dose inferred, filed as 5.0)

Measured: growth inhibition

CN(N=O)C(=O)Nc1ccc(C(=O)O)cc1
active: [4]; at 100.0 µM 77% | [7]; [17] 80% | [14]; at 11.0 µM 81% | [14]; at 33.0 µM 90% | [14]; at 100.0 µM 93%
inactive: [1]; at 1.2 µM -2% | [1]; at 3.7 µM -3% | [1]; at 11.0 µM -2% | [1]; at 33.0 µM -2% | [1]; at 100.0 µM 2% | [2]; at 1.2 µM -1% | [2]; at 3.7 µM 0% | [2]; at 11.0 µM 3% | [2]; at 33.0 µM 12% | [2]; at 100.0 µM 31% | [3]; at 1.2 µM 0% | [3]; at 3.7 µM 3% | [3]; at 11.0 µM 15% | [3]; at 33.0 µM 28% | [3]; at 100.0 µM 36% | [4]; at 1.2 µM 2% | [4]; at 3.7 µM 11% | [4]; [16] 12% | [4]; at 11.0 µM 19% | [4]; at 33.0 µM 44% | [4]; [17] 68% | [4]; at 50.0 µM 65.3% | [5]; at 1.2 µM -10% | [5]; at 3.7 µM 1% | [5]; [16] -8% | [5]; at 11.0 µM -6% | [5]; at 33.0 µM -7% | [5]; [17] 37% | [5]; at 50.0 µM 7.8% | [5]; at 100.0 µM 19% | [6]; at 1.2 µM -4% | [6]; at 3.7 µM 6% | [6]; at 11.0 µM -1% | [6]; at 33.0 µM 2% | [6]; at 100.0 µM 8% | [7]; [16] 43% | [7]; at 50.0 µM 62.6% | [8]; at 1.2 µM -4% | [8]; at 3.7 µM -3% | [8]; at 11.0 µM -6% | [8]; at 33.0 µM -9% | [8]; at 100.0 µM -1% | [9]; [16] -45% | [9]; [17] -4% | [9]; at 50.0 µM 2.05% | [10]; at 1.2 µM -14% | [10]; at 3.7 µM -8% | [10]; [16] -16% | [10]; at 11.0 µM -5% | [10]; at 33.0 µM -9% | [10]; [17] 6% | [10]; at 50.0 µM -14.2% | [10]; at 100.0 µM -8% | [11]; at 1.2 µM -3% | [11]; at 3.7 µM -2% | [11]; at 11.0 µM -1% | [11]; at 33.0 µM 0% | [11]; at 100.0 µM 6% | [12]; at 1.2 µM 2% | [12]; at 3.7 µM 8% | [12]; at 11.0 µM 20% | [12]; at 33.0 µM 35% | [12]; at 100.0 µM 55% | [13]; [16] 16% | [13]; [17] 51% | [13]; at 50.0 µM 32.9% | [14]; at 1.2 µM 18% | [14]; at 3.7 µM 47%

O=S(=O)(c1ccccc1)N1CN2CN(C1)CN(S(=O)(=O)c1ccccc1)C2
inactive: [1]; at 1.2 µM -3% | [1]; at 3.7 µM 14% | [1]; at 11.0 µM 17% | [1]; at 33.0 µM 11% | [1]; at 100.0 µM 16% | [2]; at 1.2 µM -18% | [2]; at 3.7 µM -15% | [2]; at 11.0 µM -15% | [2]; at 33.0 µM -12% | [2]; at 100.0 µM -10% | [3]; at 1.2 µM 0% | [3]; at 3.7 µM 7% | [3]; at 11.0 µM 5% | [3]; at 33.0 µM 7% | [3]; at 100.0 µM 6% | [4]; at 1.2 µM -4% | [4]; at 3.7 µM -7% | [4]; [16] 24% | [4]; at 11.0 µM -10% | [4]; at 33.0 µM -12% | [4]; [17] 38% | [4]; at 50.0 µM -11.5% | [4]; at 100.0 µM -11% | [5]; at 1.2 µM -2% | [5]; at 3.7 µM -6% | [5]; [16] 26% | [5]; at 11.0 µM -19% | [5]; at 33.0 µM 0% | [5]; at 50.0 µM -28% | [5]; at 100.0 µM -10% | [6]; at 1.2 µM -16% | [6]; at 3.7 µM -16% | [6]; at 11.0 µM -30% | [6]; at 33.0 µM -24% | [6]; at 100.0 µM -26% | [7]; [16] -11% | [7]; [17] 4% | [7]; at 50.0 µM -5.55% | [8]; at 1.2 µM 1% | [8]; at 3.7 µM -4% | [8]; at 11.0 µM -6% | [8]; at 33.0 µM 13% | [8]; at 100.0 µM -7% | [9]; [16] 44% | [9]; [17] 52% | [9]; at 50.0 µM -16.4% | [10]; at 1.2 µM -13% | [10]; at 3.7 µM -16% | [10]; [16] 25% | [10]; at 11.0 µM -25% | [10]; at 33.0 µM 3% | [10]; [17] 31% | [10]; at 50.0 µM -29.2% | [10]; at 100.0 µM -21% | [15]; at 1.2 µM -16% | [15]; at 3.7 µM -18% | [15]; at 11.0 µM -23% | [15]; at 33.0 µM -18% | [15]; at 100.0 µM -21% | [12]; at 1.2 µM -21% | [12]; at 3.7 µM -19% | [12]; at 11.0 µM -23% | [12]; at 33.0 µM -24% | [12]; at 100.0 µM -19% | [13]; [16] 40% | [13]; [17] 30% | [13]; at 50.0 µM -3.75% | [14]; at 1.2 µM -18% | [14]; at 3.7 µM -14% | [14]; at 11.0 µM -19% | [14]; at 33.0 µM -27% | [14]; at 100.0 µM -36%
active: [5]; [17] 79%
